The results in this text go back to the supplement of paper PMC8728848.

Experiment in all cases: glycan array binding signal (z-score within array); higher = stronger binding
What all share (conditions): glycan notation: IUPAC condensed, linker removed

Experiment [1] addresses Fuc(a1-2)Gal(b1-3)GlcNAc(b1-3)[Fuc(a1-2)Gal(b1-3)GlcNAc(b1-6)]GalNAc. In a few lines:
(§1)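 Columns mapping to the same glycan were averaged after glycan names were converted to IUPAC-condensed notation. The data come from 3228 arrays in the Consortium for Functional Glycomics database, limited to those with an available protein sequence. Binding is reported as a within-array Z-score averaged across arrays of one protein sequence and across linkers.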

Experiment [2] addresses Fuc(a1-2)Gal(b1-3)[Fuc(a1-4)]GlcNAc(b1-3)[Gal(b1-4)GlcNAc(b1-6)]Gal(b1-4)Glc. The method in brief: as §1
The target in experiment [3] is Fuc(a1-2)Gal(b1-4)Fuc(a1-3)]GlcNAc(b1-2)Man(a1-3)[Fuc(a1-2)Gal(b1-4)[Fuc(a1-3)]GlcNAc(b1-2)Man(a1-6)]Man(b1-4)GlcNAc(b1-4)GlcNAc. The method in brief: as §1
The target of experiment [4] is Fuc(a1-2)Gal(b1-4)[Fuc(a1-3)]GlcNAc. In a few lines: as §1
Experiment [5] deals with Fuc(a1-2)Gal(b1-4)[Fuc(a1-3)]GlcNAc(b1-3)Gal(b1-4)[Fuc(a1-3)]GlcNAc(b1-3)Gal(b1-4)[Fuc(a1-3)]GlcNAc. The method in brief: as §1
The target of experiment [6] is Fuc(a1-2)[Gal(a1-3)]Gal(b1-3)GlcNAc(b1-2)Man(a1-3)[Fuc(a1-2)[Gal(a1-3)]Gal(b1-3)GlcNAc(b1-2)Man(a1-6)]Man(b1-4)GlcNAc(b1-4)[Fuc(a1-6)]GlcNAc. In a few lines: as §1
The target of experiment [7] is Fuc(a1-2)[Gal(a1-3)]Gal(b1-4)Glc. The method in brief:
as §1

The target of experiment [8] is Fuc(a1-2)[Gal(a1-3)]Gal(b1-4)GlcNAc(b1-3)GalNAc. The method in brief: as §1
The target of experiment [9] is Fuc(a1-2)[Gal(a1-3)]Gal(b1-4)GlcNAc(b1-6)GalNAc. The method in brief: as §1
The target in experiment [10] is Fuc(a1-2)[GalNAc(a1-3)]Gal(b1-4)GlcNAc(b1-2)Man(a1-3)[Fuc(a1-2)[GalNAc(a1-3)]Gal(b1-4)GlcNAc(b1-2)Man(a1-6)]Man(b1-4)GlcNAc(b1-4)[Fuc(a1-6)]GlcNAc. The method in brief: as §1
In experiment [11] the target is Gal(b1-3)GlcNAc(b1-2)[Gal(b1-3)GlcNAc(b1-6)]Man(a1-6)[Gal(b1-3)GlcNAc(b1-2)Man(a1-3)]Man(b1-4)GlcNAc(b1-4)GlcNAc. In a few lines:
as §1

The target in experiment [12] is Gal(b1-3)GlcNAc(b1-3)Gal(b1-4)GlcNAc(b1-6)[Gal(b1-3)GlcNAc(b1-3)]Gal(b1-4)Glc. The method in brief: as §1
The target in experiment [13] is Gal(b1-3)[Fuc(a1-4)]GlcNAc(b1-2)Man. The method in brief: as §1
Experiment [14] concerns the target Gal(b1-4)GlcNAc(b1-2)[Gal(b1-4)GlcNAc(b1-6)]Man(a1-6)[Gal(b1-4)GlcNAc(b1-2)Man(a1-3)]Man(b1-4)GlcNAc(b1-4)[Fuc(a1-6)]GlcNAc. The method in brief:
as §1

The target in experiment [15] is Gal(b1-4)GlcNAc(b1-3)Gal(b1-4)GlcNAc(b1-2)Man(a1-3)[Gal(b1-4)GlcNAc(b1-3)Gal(b1-4)GlcNAc(b1-2)Man(a1-6)]Man(b1-4)GlcNAc(b1-4)[Fuc(a1-6)]GlcNAc. The method in brief: as §1
Experiment [16] concerns the target Gal(b1-4)GlcNAc(b1-3)Gal(b1-4)GlcNAc(b1-3)Gal(b1-4)GlcNAc(b1-3)Gal(b1-4)GlcNAc(b1-2)Man(a1-3)[Gal(b1-4)GlcNAc(b1-3)Gal(b1-4)GlcNAc(b1-3)Gal(b1-4)GlcNAc(b1-3)Gal(b1-4)GlcNAc(b1-2)Man(a1-6)]Man(b1-4)GlcNAc(b1-4)GlcNAc. The method in brief:
as §1

Experiment [17] has as its target Gal(b1-4)GlcNAc(b1-3)Gal(b1-4)GlcNAc(b1-3)Gal(b1-4)GlcNAc(b1-3)Gal(b1-4)GlcNAc(b1-3)Gal(b1-4)GlcNAc(b1-2)Man(a1-3)[Gal(b1-4)GlcNAc(b1-3)Gal(b1-4)GlcNAc(b1-3)Gal(b1-4)GlcNAc(b1-3)Gal(b1-4)GlcNAc(b1-3)Gal(b1-4)GlcNAc(b1-2)Man(a1-6)]Man(b1-4)GlcNAc(b1-4)GlcNAc. The method in brief:
as §1

Experiment [18] concerns the target Gal(b1-4)GlcNAc(b1-3)Gal(b1-4)GlcNAc(b1-3)[Gal(b1-4)GlcNAc(b1-3)Gal(b1-4)GlcNAc(b1-6)]GalNAc. In a few lines:
as §1

The next experiment deals with Gal3S(b1-3)GlcNAc. In a few lines: as §1
In experiment [19] the target is Gal3S(b1-4)[Fuc(a1-3)]Glc6S. In a few lines: as §1

This is one part of a sample in which the strongest signals are shown more often than they occur.

B1: Protein L(B1-B4) (Finegoldia magna), Q51912 (protein)
chain: KEETPETPETDSEEEVTIKANLIFANGSTQTAEFKGTFEKATSEAYAYADTLKKDNGEYTVDVADKGYTLNIKFAGKEKTPEEPKEEVTIKANLIYADGKTQTAEFKGTFEEATAEAYRYADALKKDNGEYTVDVADKGYTLNIKFAGKEKTPEEPKEEVTIKANLIYADGKTQTAEFKGTFEEATAEAYRYADLLAKENGKYTVDVADKGYTLNIKFAGKEKTPEEPKEEVTIKANLIYADGKTQTAEFKGTFAEATAEAYRYADLLAKENGKYTADLEDGGYTINIRFAG
With B1, the “glycan array binding signal (z-score)” value was 2.77 in experiment [1]; -0.528 in experiment [2]; 1.7 in [3]; -0.142 in experiment [4]; 0.159 in experiment [5]; 3.09 in [6]. Moreover, the “glycan array binding signal (z-score)” value in experiment [7] was 0.047; in experiment [8] it was 3.09; in [9], -0.474; in experiment [10] it was 2.95; in experiment [11], 0.177; in experiment [12], -0.192. Also, the “glycan array binding signal (z-score)” value turned out to be 1.5 in experiment [13]; 2.92 in experiment [14]; 0.486 in [15]; 2.06 in [16]; 0.528 in [17]; 4.22 in experiment [18]. Moreover, the “glycan array binding signal (z-score)” value with Gal3S(b1-3)GlcNAc was -0.911; in experiment [19], 2.28.
